FLuc modulator – qHTS profiling assay for firefly luciferase inhibitor/activator using purifed enzyme and Km concentrations of substrates (counterscreen for miR-21 project). Luciferin 4-monooxygenase (Photinus pyralis), P08659. purified FLuc, Km substrates, luminescence inhibition. Potency, µM (titrated, usually from 57.5 µM), usual class: inhibitors. actives 6.9% (n = 360,000). AID 588342, 2011; also: nearly all actives have a fitted effect of over 55% in size
Target sequence (P08659 whole entry, looked up): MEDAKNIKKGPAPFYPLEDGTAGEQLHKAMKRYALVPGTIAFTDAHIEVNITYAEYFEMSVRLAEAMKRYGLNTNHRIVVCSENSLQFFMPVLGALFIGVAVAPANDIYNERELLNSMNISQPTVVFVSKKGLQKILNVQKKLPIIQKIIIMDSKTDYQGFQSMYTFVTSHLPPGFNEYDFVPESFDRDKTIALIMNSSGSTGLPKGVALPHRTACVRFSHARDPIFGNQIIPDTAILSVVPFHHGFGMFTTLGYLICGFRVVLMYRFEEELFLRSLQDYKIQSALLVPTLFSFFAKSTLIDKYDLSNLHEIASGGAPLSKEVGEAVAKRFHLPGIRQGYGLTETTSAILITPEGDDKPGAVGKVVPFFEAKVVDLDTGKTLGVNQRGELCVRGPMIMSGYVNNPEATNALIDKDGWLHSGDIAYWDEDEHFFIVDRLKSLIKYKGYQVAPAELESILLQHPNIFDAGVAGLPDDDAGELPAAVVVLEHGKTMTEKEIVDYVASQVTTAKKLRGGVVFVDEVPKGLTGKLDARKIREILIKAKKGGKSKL
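Purified P. pyralis luciferase, 10 nM final, with Km-level 10 uM D-luciferin and 10 uM ATP in 50 mM Tris acetate pH 7.5, 10 mM Mg acetate, 0.01% Tween-20, 0.05% BSA; 6-point qHTS titration about 60 µM downward; luminescence read.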
NPC1 promoter act – qHTS Assay for NPC1 Promoter Activators. Huh7 NPC1 promoter luciferase reporter, 24 h. Potency, µM (highest dose often 9.22 µM), actives largely listed as activators. actives 2.4% (n = 320,000); also: nearly all actives have a fitted effect of over 60% in size
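Luciferase expression driven by the NPC1 promoter was measured in stably transfected Huh7 cells after a 24 h compound incubation, using a luciferase reagent and a luminescence read.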
Rab9 promoter act – qHTS Assay for Rab9 Promoter Activators | Huh7 Rab9 promoter-luciferase reporter, luminescence, 24 h | Potency, µM (top dose mostly 9.22 µM), usual class: activators | actives 2.8% (n = 320,000); also: nearly all actives have a fitted effect of over 60% in size
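Quantitative HTS format; Huh7 Rab9-luciferase reporter cells (1500/well) receive compound 2 h post-plating, incubate 24 h at 37 °C, then get luciferase reagent for 10 min before luminescence reading.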
Luc counter – Counterscreen for Luciferase (Kinase-Glo TM) Inhibition; Luciferin 4-monooxygenase (Photuris pensylvanica), Q27757; Potency, µM (highest dose often 38.3 µM), usual class: inhibitors; actives 0.28% (n = 200,000); Kinase-Glo luciferase, ATP luminescence, 8 min; also: nearly all actives have a fitted effect of over 60% in size
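Luminescence was the read-out, taken after 8-minute incubation at ambient temperature. Luciferase turned over luciferin with 10 uM ATP in imidazole pH 7.2 buffer containing KCl, MgCl2, Tween 20 and BSA.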
SMN2 splice up – qHTS Assay for Enhancers of SMN2 Splice Variant Expression | AID 1458, 2008 | Potency, µM (series often up to 46.1 µM), hits mostly activators | actives 2.8% (n = 210,000) | HEK293 SMN2-luciferase splicing reporter, luminescence, 30-36 h; also: nearly all actives have a fitted effect of over 55% in size
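HEK293 cells carry an SMN2 […]–luciferase reporter in which exon 7 inclusion puts luciferase in frame. Cells were plated 10-12 h before compound addition, then incubated 30-36 h at 37C. ONE-Glo luminescence was read; sodium butyrate at 4.5 mM final served as control.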
Hits are given with their value; – = inactive; ? = inconclusive; · = no result given; [ ] = dose if it differs, or a comment. Rows were chosen to be rich in hits. Some 7.3% of all compounds tested hit in one or more screens of this group. Calls follow the shape of the dose curve; as a rule, active = well fitted curve in the direction sought with a large enough effect; inconclusive = small, poorly fitted or top-dose-only effect, or another doubt; inactive = no such curve, though single readings can be large; an effect the other way counts as inactive or inconclusive.

SMILES | FLuc modulator | NPC1 promoter act | Rab9 promoter act | Luc counter | SMN2 splice up
COc1ccc(OC)c(C(=O)c2ccc(C(=O)Nc3ccc4ccccc4c3)cc2)c1 | – | – | – | – | –
O=C(Nc1cccc(Cl)c1)C1=Cc2cc(Cl)ccc2OC1 | – | – | – | – | –
C#CCN1C(=O)S/C(=C/c2cc(C)n(CC)c2C)C1=O | 2.1µM | 2.8µM | 1.6µM | · | ·
O=C(Nc1cccc(F)c1)c1ccc(-c2ccccc2C(F)(F)F)o1 | ? | – | – | – | –
CC(=O)CSc1nnc(Cc2ccc([N+](=O)[O-])cc2)o1 | – | – | – | – | –
COc1ccccc1NC(=O)Nc1nc(CC(=O)N2CCN(c3ccccc3OC)CC2)cs1 | 17µM | – | – | · | ·
CCCOc1cccc(OCC(=O)Nc2nc3ccccc3[nH]2)c1 | ? | – | – | – | –
COc1ccc(C(=O)CSc2nnc(-c3ccco3)n2C)cc1 | – | – | – | – | –
CC(=O)Nc1ccc2c(c1)OCO2 | – | – | – | – | –
CCCOc1ccc2[nH]c(C(=O)N/N=C/c3cc(OC)c(OC)c(OC)c3)cc2c1 | 13.5µM | – | – | · | ·
COc1ccccc1OC(C)C(=O)Nc1cccc(-c2nc3ccccc3s2)c1 (centres undefined) | 11µM | · | · | · | ·
CCC(=O)N1CCc2cc(S(=O)(=O)NCCC(=O)NCc3ccc(OC)cc3)ccc21 | – | · | · | · | –
CCOC(=O)N1CCN(c2ccc(C(=O)c3ccccc3)cc2F)CC1 | 21µM | ? | – | – | –
COc1ccc(/C=C2\SC(=O)N(CCc3nnc(N)s3)C2=O)cc1 | 1.9µM | 2.5µM | 1µM | · | ·
COC(=O)c1ccccc1NC(=O)Cn1c(=O)n(CCC(=O)NCc2ccc3c(c2)OCO3)c(=O)c2ccccc21 | – | · | · | · | –
COc1cc(OC)cc(C(=O)NCC(=O)OCc2nc3ccccc3s2)c1 | 9.5µM | – | ? | – | ·
CC1CCc2c(sc(NC(=O)C3CCCO3)c2C#N)C1 (centres undefined) | 11µM | 3.5µM | 3.2µM | – | 11µM
O=C(Nc1ccc(O)c(C(=O)O)c1)c1cccc(NC(=O)c2ccco2)c1 | 11µM | – | – | · | ·
CC1=NN(c2ccc(C)cc2)C(=O)/C1=C\c1ccc(Br)s1 | – | – | – | – | –[1.84 µM]
O=C(CSc1nccn1Cc1ccccc1)NCc1ccco1 | – | · | · | · | ·
Cc1ccc2scc(N3CCN(c4ccccc4)CC3)c(=O)c2c1 | 17µM | · | · | · | ·
CC(/C=N/NC(=O)c1ccc(Cn2cc([N+](=O)[O-])cn2)o1)=C\c1ccccc1 | 2.4µM | ? | –[1.84 µM] | · | ·
CCCCc1nc2c(c3c1C[C@H](C)OC3)CN(S(=O)(=O)c1ccc(C)cc1)CC2 | · | · | · | –[7.66 µM] | –[9.22 µM]
O=C(O)CCCC(=O)Nc1ccc2c(c1)oc1ccccc12 | 15µM | – | – | · | ·
Cc1ccc(-c2csc(C(C#N)=C3CCCC3)n2)cc1 | 2.7µM | 3.2µM | 4.5µM | – | 18µM
SMILES | FLuc modulator | NPC1 promoter act | Rab9 promoter act | Luc counter | SMN2 splice up
Cc1ccc(Nc2nc(COC(=O)C3CC3)cs2)cc1 | 4.3µM | ? | 3.2µM | – | ?
CC(C)C(=O)NC(=S)Nc1ccccn1 | – | – | – | · | ·
CCCc1cc(=O)[nH]c(SCC(=O)c2c(N)n(C3CC3)c(=O)[nH]c2=O)n1 | – | – | – | · | ·
CCc1cc(=O)oc2cc(OCc3ccc(C(=O)O)o3)ccc12 | 27µM | ? | ? | · | ·
Cc1ccc(Nc2cc(C)nc3ncnn23)c(C)c1 | – | – | – | · | ·
CSc1ccc(/C=N/NC(=O)c2ccc(O)cc2)cc1 | 4.8µM | ? | 2.5µM | 13µM | ?
Clc1nc2ccccc2cc1-c1nnn(-c2ccccc2)n1 | 2.4µM | 3.2µM | 1.6µM | · | ·
COc1ccc(CNC(=O)c2ccc3ccccc3n2)cc1 | 27µM | – | – | · | ·
C/C=C\C=C\C(=O)N1CC2(CC(c3cccc(NC(=O)COc4ccc(Cl)cc4)c3)=NO2)C[C@H]1C(N)=O (some centres undefined) | 9.5µM | – | – | · | ·
Cc1ccc(S(=O)(=O)O[C@H]2CC(C(C)(C)C)CC[C@@H]2c2ccccc2)cc1 (some centres undefined) | · | · | · | –[7.66 µM] | –[9.22 µM]
CCOC(=O)Nc1nnc(-c2ccc(OC)cc2)s1 | 4.8µM | – | ? | – | –
O=Nc1ccc(O)c2ncccc12 | – | – | – | · | ·
CCOC(=O)c1ccccc1-c1cn2cc(Cl)ccc2n1 | 15µM | – | – | – | –
COc1ccc(OCC(=O)N/N=C2\CCCc3ccccc32)cc1 | 19µM | – | – | · | ·
Cc1ccc(/C=C/c2ccc3cccc(O)c3n2)s1 | 2.7µM | 4µM | 3.2µM | · | ·
CCOc1ccc(-c2nnc(SCC(=O)Oc3ccccc3)o2)cc1 | – | · | · | · | ·
Fc1ccc(Cc2cn3cc(-c4ccccc4)nc3s2)cc1 | 0.11µM | · | · | · | 2µM
CN(C)c1ncnc2c1ncn2C1OC(CO)C(O)C1O (centres undefined) | – | – | – | – | 5.6µM
Cc1cccc(CCNC(=O)c2cc3c(=O)n(C)c4ccccc4c3n2C)c1 | – | · | · | · | –
COc1ccc(NC(=O)N2CCC(n3c(C)nc4cccnc43)CC2)cc1OC | – | · | · | · | ·
CCCc1cc(C(=O)Nc2sc(C)c(CC)c2C#N)no1 | – | – | – | – | –
CCCn1c(SCc2nc(-c3ccccc3OCC)no2)nnc1-c1ccc(Cl)cc1 | – | · | · | · | –
COc1ccc2nc(N(Cc3cccnc3)C(=O)c3ccc(Cl)cc3)sc2c1 | – | · | · | · | ·
COc1ccc(-n2c(=O)c3c(c4cc(OC)ccc4n3C)n(CC(=O)NCC3CCCO3)c2=O)cc1 (centres undefined) | – | · | · | · | ·
COC(=O)COc1cccc(NC(=O)c2cc(OC)cc(OC)c2)c1 | ? | – | – | – | –
SMILES | FLuc modulator | NPC1 promoter act | Rab9 promoter act | Luc counter | SMN2 splice up
O=C(NC1CCSc2ccccc21)c1ccccc1Br (centres undefined) | 16.9µM | ? | – | · | ·
CN(C)c1ncnc2ccc(-c3ccccc3C#N)cc12 | · | · | · | – | –
O=C(Nc1ccc2c(c1)OCCO2)c1cccc(Cl)c1Cl | 7.6µM | 3.5µM | 1.6µM | · | ·
CCOC(=O)c1sc(NC(C)=O)nc1C | – | – | – | – | –
COc1ccc(/C=C/c2nc3ccccc3c(=O)n2-c2cccc(C(=O)O)c2)cc1 | ? | – | – | · | ·
CCN=C1S/C(=C\c2cc(Br)c(O)c(OC)c2)C(=O)N1CC | – | – | – | · | ·
CCOc1ccccc1NC(=O)CN1C(=O)COc2ccc(C)cc21 | – | – | – | · | ·
O=C(Nc1ccc(Nc2ccccc2)cc1)c1ccc(Br)o1 | 19µM | – | ? | – | –
CCN(CC)S(=O)(=O)c1ccc2oc(C(=O)NCCCN3CCOCC3)c(C)c2c1 | – | – | – | – | –
CSc1nnc(NC(=O)c2cc(=O)c3cc(C)c(C)cc3o2)s1 | – | · | · | · | –
O=C(COC(=O)c1ccccc1[N+](=O)[O-])c1ccc(C2CCCCC2)cc1 | 0.13µM | – | – | 11µM | –
O=C(CSc1n[nH]c(-c2ccccc2)n1)N1CCCC1 | ? | – | – | · | ·
COC(=O)c1cccc(-n2c(CCC(=O)O)ccc2-c2ccc(OC)cc2)c1 | ? | · | · | · | –
COCCN(Cc1ccco1)C(=O)c1cc2c(Cl)nc3ccc(C)cc3c2s1 | – | · | · | · | –

Compound activity as filed in PubChem BioAssay.
